Compound activity deposited in PubChem by National Center for Advancing Translational Sciences (NCATS).
p53 reactivation: restores transcriptional activity of mutant p53. H1299 p53-A138V BP100-luciferase reporter, luminescence, 24 h. Potency, µM (highest dose often 92.2 µM), hits mostly activators. hit rate 0.063% among 320,000; also: nearly all actives have a fitted effect of over 45% in size
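p53-null H1299 cells stably carrying temperature-sensitive p53-A138V and a BP100-luciferase reporter were pinned with compounds (4-point, 1:5 series) and held 24 hrs at 37 deg C. Luminescence was read 10 min after detection reagent.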
ELG1 genotox: genotoxicity induction in ELG1-luciferase HEK293T cells. HEK293T ELG1-luciferase reporter, luminescence, 16 h. Potency, µM (series often up to 46 µM), most hits filed as activators. hit rate 1.3% among 330,000. AID 504466; also: nearly all actives have a fitted effect of over 60% in size
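DMSO vehicle served as control against compound-treated ELG1-luciferase HEK293T cells; exposure lasted 16 hr at 37 °C and 5% CO2, followed by ONE-Glo luminescence detection after 30 min.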
Rab9 promoter act: activates the Rab9 promoter | Huh7 Rab9 promoter-luciferase reporter, luminescence, 24 h | Potency, µM (top dose mostly 9.22 µM), usual class: activators | hit rate 2.8% among 320,000 | AID 485297; also: nearly all actives have a fitted effect of over 60% in size
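Huh7 cells stably carrying a Rab9 promoter-luciferase reporter, 1500 cells per well in OP-MEM I with 10% FBS, treated with compound 24 hours at 37C. Luciferase activity read by luminescence after 10 minutes with Amplite reagent.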
SMN2 splice up: enhancers of SMN2 splice variant expression | Potency, µM (series often up to 46.1 µM), most hits filed as activators | hit rate 2.8% among 210,000 | HEK293 SMN2-luciferase splicing reporter, luminescence, 30-36 h; also: nearly all actives have a fitted effect of over 55% in size
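HEK293 cells carry an SMN2 […]–luciferase reporter in which exon 7 inclusion puts luciferase in frame. Cells were plated 10-12 h before compound addition, then incubated 30-36 h at 37C. ONE-Glo luminescence was read; sodium butyrate at 4.5 mM final served as control.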
NPC1 prom act: activates the NPC1 promoter; hit rate 2.4% among 320,000; Potency, µM (titrated, usually from 9.22 µM), usual class: activators; AID 485313; Huh7 NPC1 promoter luciferase reporter, 24 h; also: nearly all actives have a fitted effect of over 60% in size
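Compounds in DMSO were transferred onto Huh7 NPC1-luciferase reporter cells pre-incubated 2 h; after 24 h at 37 °C, Amplite reagent was dispensed and luminescence recorded 10 min later.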
FLuc counter: counter-screen for miR-21 project: firefly luciferase inhibitors or activators; P08659; purified FLuc, Km substrates, luminescence inhibition; Potency, µM (series often up to 57.5 µM), most hits filed as inhibitors; hit rate 6.9% among 360,000; also: nearly all actives have a fitted effect of over 55% in size
Target sequence (P08659 whole entry, looked up): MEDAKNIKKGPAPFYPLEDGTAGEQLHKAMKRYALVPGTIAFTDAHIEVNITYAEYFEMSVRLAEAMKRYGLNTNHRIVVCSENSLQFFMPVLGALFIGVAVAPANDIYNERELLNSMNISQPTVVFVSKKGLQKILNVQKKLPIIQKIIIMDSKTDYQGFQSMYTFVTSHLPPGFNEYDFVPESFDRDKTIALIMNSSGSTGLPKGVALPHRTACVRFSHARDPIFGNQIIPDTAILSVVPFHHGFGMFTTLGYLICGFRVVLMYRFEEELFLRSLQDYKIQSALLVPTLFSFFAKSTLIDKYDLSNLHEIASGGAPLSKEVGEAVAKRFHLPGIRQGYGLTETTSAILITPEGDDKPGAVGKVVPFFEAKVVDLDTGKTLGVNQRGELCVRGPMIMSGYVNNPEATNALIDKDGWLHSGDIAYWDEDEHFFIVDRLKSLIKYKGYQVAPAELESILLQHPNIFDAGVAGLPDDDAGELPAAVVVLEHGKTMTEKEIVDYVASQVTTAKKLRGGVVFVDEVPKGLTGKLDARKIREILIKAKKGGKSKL
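Purified P. pyralis luciferase, 10 nM final, with Km-level 10 uM D-luciferin and 10 uM ATP in 50 mM Tris acetate pH 7.5, 10 mM Mg acetate, 0.01% Tween-20, 0.05% BSA; 6-point qHTS titration about 60 µM downward; luminescence read.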
Each line names hits and unclear results; the compound was inactive in the other large screens. This is a sample that favours compounds with a hit; in the whole collection about 7.3% have one here. Calls follow the shape of the dose curve; as a rule, active = well fitted curve in the direction sought with a large enough effect; inconclusive = small, poorly fitted or top-dose-only effect, or another doubt; inactive = no such curve, though single readings can be large; an effect the other way counts as inactive or inconclusive.

COc1ccc(/C=N/NC(=O)c2ccccc2O)cc1CSc1ccccn1	FLuc counter 19µM
Cn1c(-c2ccc(S(=O)(=O)N3CCCC3)cc2)csc1=Nc1ccc(Cl)c(Cl)c1	none (no result: p53 reactivation, ELG1 genotox, Rab9 promoter act, NPC1 prom act)
S=c1[nH]ncn1/N=C/c1ccc(N2CCOCC2)cc1	p53 reactivation inconclusive, ELG1 genotox 16µM, Rab9 promoter act 4.5µM, SMN2 splice up 13µM, NPC1 prom act 4µM, FLuc counter 7.6µM
O=C(CSc1nc2ccccc2c(=O)n1NC(=O)c1ccccc1)c1ccc(Cl)cc1	ELG1 genotox inconclusive, Rab9 promoter act inconclusive, SMN2 splice up inconclusive, NPC1 prom act inconclusive, FLuc counter inconclusive
Cc1ccc2nc(-c3cccc(NC(=O)CSc4ccc(Cl)cc4)c3)oc2c1	SMN2 splice up inconclusive, FLuc counter 1.69µM (no result: p53 reactivation, ELG1 genotox, Rab9 promoter act, NPC1 prom act)
COc1ccc(-n2c(SCC(=O)N3CCC(C)CC3)nc3c([nH]c4ccccc43)c2=O)cc1	none (no result: p53 reactivation, ELG1 genotox, Rab9 promoter act, SMN2 splice up, NPC1 prom act)
Cn1c(=O)c2[nH]c(CCNC(=O)c3ccccc3)nc2n(C)c1=O	none (no result: p53 reactivation, ELG1 genotox, Rab9 promoter act, NPC1 prom act, FLuc counter)
COC(c1ccccc1)c1nnc(CCC(=O)N(C)C(C2CC2)C2CC2)o1 (stereo not drawn)	ELG1 genotox inconclusive, Rab9 promoter act 2.8µM, NPC1 prom act inconclusive, FLuc counter 13µM (no result: SMN2 splice up)
Nc1nc(C23CC4CC(CC(C4)C2)C3)[nH]c(=O)n1	none (no result: SMN2 splice up)
Cc1nn(-c2ccccc2)c(N)c1-c1ccccc1	Rab9 promoter act 3.2µM, SMN2 splice up 13µM, NPC1 prom act inconclusive, FLuc counter 13µM
COC(=O)c1cc(OC)c(OC)cc1NC(=O)c1ccc2c(c1)CCN2S(C)(=O)=O	none (no result: p53 reactivation, ELG1 genotox, Rab9 promoter act, NPC1 prom act)
O=C(Nc1ccc(F)cc1)N1CCN(C(=O)c2nsc3ccccc23)CC1	none (no result: p53 reactivation, ELG1 genotox, Rab9 promoter act, SMN2 splice up, NPC1 prom act)
BrCCOCCOc1ccc2ccccc2c1	ELG1 genotox inconclusive, Rab9 promoter act inconclusive, SMN2 splice up inconclusive, NPC1 prom act inconclusive, FLuc counter 15.1µM
COC12NC(=O)N(C)C1(OC)C(=O)N(C)C(=O)N2C (stereo not drawn)	none
Cc1ccc(NC(=S)N2CCC(c3ccc(C)cc3)C2)cc1 (stereo not drawn)	ELG1 genotox inconclusive, Rab9 promoter act inconclusive, FLuc counter 15.1µM (no result: SMN2 splice up)
COc1ccccc1CCNC(=O)C(=O)NCC(c1ccc2c(c1)OCO2)N1CCOCC1 (stereo not drawn)	none (no result: p53 reactivation, ELG1 genotox, Rab9 promoter act, SMN2 splice up, NPC1 prom act)
CN(C)/N=C/c1ccc(N2CCOCC2)cc1	Rab9 promoter act 2.5µM, SMN2 splice up inconclusive, NPC1 prom act inconclusive, FLuc counter 17µM
CCCC(CCC)C(=O)Nc1cccc(-c2cn3cccnc3n2)c1	none (no result: p53 reactivation, ELG1 genotox, Rab9 promoter act, SMN2 splice up, NPC1 prom act)
Cc1cc(C(=O)CSc2nncs2)c(C)n1-c1ccc2c(c1)OCO2	p53 reactivation inconclusive, Rab9 promoter act 2.24µM, NPC1 prom act inconclusive, FLuc counter 19µM
Fc1ccccc1Nc1ncnc2c1nc1n2CCCCC1	FLuc counter 12µM (no result: p53 reactivation, ELG1 genotox, Rab9 promoter act, SMN2 splice up, NPC1 prom act)
COC(=O)c1nn(-c2ccc3c(c2)CCN3C(C)=O)cc1O	ELG1 genotox inconclusive, Rab9 promoter act 3.2µM, SMN2 splice up inconclusive, NPC1 prom act 0.5µM, FLuc counter 0.54µM
COc1ccc(-c2cc3ccc(OC)cc3cn2)cc1	p53 reactivation inconclusive, ELG1 genotox inconclusive, Rab9 promoter act 0.316µM, NPC1 prom act 0.282µM, FLuc counter 0.19µM (no result: SMN2 splice up)
O=C(CCCc1ccccc1)NC1CC(=O)N(c2ccc(Cl)cc2)C1 (stereo not drawn)	none (no result: p53 reactivation, ELG1 genotox, Rab9 promoter act, SMN2 splice up, NPC1 prom act)
COc1ccccc1NC(=O)/C=C1\NC(=O)CS1	none
O=S(=O)(Nc1cccc(-c2ccc(N3CCOCC3)nn2)c1)c1ccccc1C(F)(F)F	FLuc counter 7.57µM (no result: p53 reactivation, ELG1 genotox, Rab9 promoter act, SMN2 splice up, NPC1 prom act)
COc1ccccc1CCNC(=O)Cc1c(C)c2cc(Cl)c(O)cc2oc1=O	none (no result: p53 reactivation, ELG1 genotox, Rab9 promoter act, NPC1 prom act)
COc1ccc(-c2cc(-c3ccccc3)nc3c2COc2ccc(F)cc2-3)cc1	none (no result: p53 reactivation, ELG1 genotox, Rab9 promoter act, NPC1 prom act)
CC(=O)Nc1ccc(Nc2cc(C)c3ccccc3n2)cc1	FLuc counter inconclusive (no result: p53 reactivation, SMN2 splice up)
O=C(Nc1ccc2c(c1)OCO2)c1noc2c1CCCC2	p53 reactivation inconclusive, ELG1 genotox 0.651µM, Rab9 promoter act 0.631µM, NPC1 prom act 0.794µM, FLuc counter 1.51µM (no result: SMN2 splice up)
Cc1cccc(C(=O)n2c(=S)nc3ccccn32)c1	p53 reactivation inconclusive, ELG1 genotox inconclusive, Rab9 promoter act 0.45µM, SMN2 splice up 4.5µM, NPC1 prom act 0.56µM, FLuc counter 0.48µM
COc1ccc(OC)c(CCNC(=O)c2cc3c(=O)oc4ccc(C)cc4c3s2)c1	none (no result: p53 reactivation, ELG1 genotox, Rab9 promoter act, NPC1 prom act)
CCOC(=O)c1ccc2nc(NC(C)=O)sc2c1	ELG1 genotox inconclusive, Rab9 promoter act 2.2µM, SMN2 splice up 13µM, NPC1 prom act inconclusive, FLuc counter inconclusive
COc1ccc(CNC(=O)CSc2nnc(NC(=O)c3ccccc3F)s2)cc1	ELG1 genotox inconclusive, Rab9 promoter act 2.2µM, NPC1 prom act 3.2µM, FLuc counter 11µM (no result: SMN2 splice up)
COc1ccc2ccc(Oc3ncccn3)cc2c1	Rab9 promoter act inconclusive
